The campaign covered roughly 5,500 compounds. About 2,000 (36%) were called active. Roughly 18% stayed inconclusive and do not appear here. Rule as the data show it: active = normalized growth mostly below about 0.91 (no sharp cut-off); inconclusive = no clear call, values can overlap the other calls; inactive = mostly above about 0.92. This is one part of the list.
Assay: chemical genetic growth profiling, strain panel (AID 1159580);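 also: tested at 20 µM; growth read once vehicle control cultures reached saturation at 30 °C; 1 = growth at the plate median or of vehicle wells; lower values mean less growth of the strain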
Conditions: S. cerevisiae deletion strains, growth OD

Measured: normalized growth

O=C(/C=C/c1ccc(O)c(O)c1)OC(Cc1ccc(O)c(O)c1)C(=O)O (stereo not given)
inactive: locus YAL021C, strain ccr4, stronger effect = lower value 1.07 | locus YAL026C, strain drs2, stronger effect = lower value 1.03 | locus YAL030W, strain snc1, stronger effect = lower value 1.01 | locus YBL061C, strain skt5, stronger effect = lower value 1.05 | locus YBR009C, strain hhf1, stronger effect = lower value 1.01 | locus YBR023C, strain chs3, stronger effect = lower value 1.04 | locus YBR171W, strain sec66, stronger effect = lower value 1.01 | locus YBR231C, strain swc5, stronger effect = lower value 0.994 | locus YBR279W, strain paf1, stronger effect = lower value 1.02 | locus YCL011C, strain gbp2, stronger effect = lower value 1.02 | locus YCL016C, strain dcc1, stronger effect = lower value 1.05 | locus YCL061C, strain MRC1, stronger effect = lower value 1.03 | locus YCL069W, strain vba3, stronger effect = lower value 1.02 | locus YCR088W, strain abp1, stronger effect = lower value 1.02 | locus YDL005C, strain med2, stronger effect = lower value 1.01 | locus YDL040C, strain nat1, stronger effect = lower value 1.02 | locus YDR001C, strain nth1, stronger effect = lower value 1.02 | locus YDR069C, strain doa4, stronger effect = lower value 1.03 | locus YDR137W, strain rgp1, stronger effect = lower value 1.09 | locus YDR159W, strain sac3, stronger effect = lower value 0.922 | locus YDR195W, strain ref2 1.07 | locus YDR297W, strain sur2, stronger effect = lower value 1.02 | locus YDR334W, strain swr1, stronger effect = lower value 1.04 | locus YDR335W, strain msn5, stronger effect = lower value 1.03 | locus YDR392W, strain spt3, stronger effect = lower value 0.885 | locus YEL003W, strain gim4, stronger effect = lower value 0.999 | locus YEL037C, strain rad23, stronger effect = lower value 1.02 | locus YEL061C, strain CIN8 (second series), stronger effect = lower value 1.02 | locus YER015W, strain faa2, stronger effect = lower value 1.01 | locus YER016W, strain bim1, stronger effect = lower value 1.04 | locus YER111C, strain swi4, stronger effect = lower value 1.01 | locus YER155C, strain BEM2 (second series), stronger effect = lower value 0.997 | locus YFR010W, strain ubp6, stronger effect = lower value 0.997 | locus YGL167C, strain pmr1, stronger effect = lower value 1.01 | locus YGL173C, strain kem1, stronger effect = lower value 0.995 | locus YGL227W, strain vid30, stronger effect = lower value 1.02 | locus YGL240W, strain doc1, stronger effect = lower value 1.04 | locus YGL253W, strain hxk2, stronger effect = lower value 1.05 | locus YHR013C, strain ard1, stronger effect = lower value 0.999 | locus YHR027C, strain rpn1, stronger effect = lower value 1 | locus YHR030C, strain SLT2, stronger effect = lower value 0.982 | locus YHR079C, strain IRE1, stronger effect = lower value 0.989 | locus YHR142W, strain chs7, stronger effect = lower value 1.04 | locus YJL092W, strain hpr5, stronger effect = lower value 1.02 | locus YJL095W, strain BCK1 (second series), stronger effect = lower value 1.03 | locus YJL095W, strain BCK1, stronger effect = lower value 0.999 | locus YJL115W, strain asf1, stronger effect = lower value 1.02 | locus YJL129C, strain trk1, stronger effect = lower value 1.03 | locus YJL154C, strain vps35, stronger effect = lower value 1.02 | locus YJL164C, strain tpk1, stronger effect = lower value 0.99 | locus YJL166W, strain qcr8, stronger effect = lower value 1.03 | locus YJL187C, strain SWE1, stronger effect = lower value 1.03 | locus YJR066W, strain TOR1, stronger effect = lower value 0.912 | locus YKL160W, strain elf1, stronger effect = lower value 1.04 | locus YKR026C, strain gcn3, stronger effect = lower value 1.03 | locus YKR091W, strain srl3, stronger effect = lower value 1.01 | locus YLL001W, strain dnm1, stronger effect = lower value 1 | locus YLL026W, stronger effect = lower value 1.02 | locus YLL041C, strain sdh2, stronger effect = lower value 1.02 | locus YLR027C, strain aat2, stronger effect = lower value 1.04 | locus YLR113W, strain HOG1, stronger effect = lower value 0.979 | locus YLR221C, strain rsa3, stronger effect = lower value 0.989 | locus YLR258W, strain gsy2, stronger effect = lower value 1.01 | locus YLR262C, strain YPT6 (second series), stronger effect = lower value 1.05 | locus YLR320W, strain mms22, stronger effect = lower value 1 | locus YLR342W, strain FKS1, stronger effect = lower value 1.02 | locus YLR357W, strain rsc2, stronger effect = lower value 1.04 | locus YLR370C, strain arc18, stronger effect = lower value 1.03 | locus YLR384C, strain iki3, stronger effect = lower value 1 | locus YML120C, strain ndi1, stronger effect = lower value 0.994 | locus YMR058W, strain fet3, stronger effect = lower value 0.932 | locus YMR125W, strain sto1, stronger effect = lower value 1.02 | locus YMR129W, stronger effect = lower value 1.02 | locus YMR205C, strain PFK2, stronger effect = lower value 1.08 | locus YMR231W, strain pep5, stronger effect = lower value 1.01 | locus YNL071W, strain lat1, stronger effect = lower value 1.01 | locus YNL183C, strain NPR1, stronger effect = lower value 0.905 | locus YNL209W, strain ssb2, stronger effect = lower value 1 | locus YNL248C, strain rpa49, stronger effect = lower value 1.03 | locus YNL322C, strain KRE1 (second series), stronger effect = lower value 1.03 | locus YNR049C, strain mso1, stronger effect = lower value 1.02 | locus YOR001W, strain rrp6, stronger effect = lower value 0.965 | locus YOR070C, strain gyp1, stronger effect = lower value 1.01 | locus YOR080W, strain dia2, stronger effect = lower value 1.02 | locus YOR083W, strain WHI5, stronger effect = lower value 0.988 | locus YOR106W, strain vam3, stronger effect = lower value 1.05 | locus YOR231W, strain MKK1, stronger effect = lower value 1 | locus YOR265W, strain rbl2, stronger effect = lower value 1.01 | locus YOR270C, strain vph1, stronger effect = lower value 1.07 | locus YOR290C, strain snf2, stronger effect = lower value 1.04 | locus YPL051W, strain arl3, stronger effect = lower value 1.04 | locus YPL078C, strain atp4, stronger effect = lower value 1.06 | locus YPL106C, strain sse1, stronger effect = lower value 1.06 | locus YPL240C, strain hsp82, stronger effect = lower value 1.02 | locus YPL256C, strain CLN2, stronger effect = lower value 1
